# From PubChem BioAssay (Tox21)
# Values without a mark were called inactive. Records with an inconclusive call do not appear. Entries that show only a call come without a potency. Calls of active or inactive are those of the source. Unless noted, calls come from the whole dose curve; as a rule, active = well fitted curve in the direction sought with a large enough effect in the repeat runs; inconclusive = weak or mixed curves; inactive = no such curve, though single readings can be large; an effect the other way counts as inactive or inconclusive.
# What was measured:
# [1] = target: Estrogen receptor beta (Homo sapiens) (UniProt Q92731); test: qHTS assay to identify small molecule agonists of the estrogen receptor beta (ER-beta) signaling pathway (AID 1259377; active = well fitted activation curve with a large enough effect in the signal ratio in the repeat runs, not every such curve was filed as active; the % refers to the signal ratio)
# Sequence of Estrogen receptor beta (Homo sapiens) (Q92731 whole entry, looked up, the tested form may be a part): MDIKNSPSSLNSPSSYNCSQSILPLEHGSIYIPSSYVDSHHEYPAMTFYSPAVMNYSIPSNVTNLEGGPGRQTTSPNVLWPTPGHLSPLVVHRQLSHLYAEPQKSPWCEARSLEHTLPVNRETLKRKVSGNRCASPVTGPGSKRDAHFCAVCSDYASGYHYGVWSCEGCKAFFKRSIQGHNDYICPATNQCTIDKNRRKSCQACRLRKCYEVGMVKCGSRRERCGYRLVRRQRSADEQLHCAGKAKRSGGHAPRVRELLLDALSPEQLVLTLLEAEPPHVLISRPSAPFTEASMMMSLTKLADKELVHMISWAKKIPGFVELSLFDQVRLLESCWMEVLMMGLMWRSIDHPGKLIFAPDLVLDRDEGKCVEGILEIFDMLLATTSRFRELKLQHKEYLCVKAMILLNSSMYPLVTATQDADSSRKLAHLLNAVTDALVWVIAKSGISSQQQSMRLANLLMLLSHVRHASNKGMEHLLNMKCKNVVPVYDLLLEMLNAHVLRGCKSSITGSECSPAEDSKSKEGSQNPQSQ
# How it was run: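 Agonist mode cell assay in GripTite HEK293T cells expressing an ER-beta fusion that drives beta-lactamase from an Upstream Activator Sequence; 16 hr compound exposure at 37C, then 2 h LiveBLAzer B/G FRET substrate at room temperature, fluorescence read-out.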
# [2] = target: Estrogen receptor beta (Homo sapiens) (UniProt Q92731); test: qHTS assay to identify small molecule antagonists of the estrogen receptor beta (ER-beta) signaling pathway (AID 1259378; active = well fitted inhibition curve with a large enough effect in the signal ratio in the repeat runs, not every such curve was filed as active; the % refers to the signal ratio; note: potency is the fitted concentration of half-maximal effect)
# How it was run: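 ER-beta-UAS-bla HEK293T cells in 2% charcoal-stripped FBS medium treated with compound plus 1nM final 17-beta-estradiol for 16 hr at 37C. Beta-lactamase reporter read by FRET substrate fluorescence after 2 hours at room temperature.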
# [3] = qHTS assay to identify small molecule agonists of the androgen receptor (AR) signaling pathway in the presence of an antagonist - cell viability counter screen (AID 1259379); note: nearly all actives have a fitted effect of over 25% in size; note: potency is the fitted concentration of half-maximal effect;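 for activity change, negative = cytotoxicity: MDA-kb2 human breast cancer cells carrying an MMTV luciferase reporter; series mostly up to about 92 µM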
# How it was run: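 Cytotoxicity counter-screen run in the same wells as the nilutamide-challenged (3.0 µM final) AR agonist assay in MDA-kb2 cells. Compounds tested at 15 concentrations for 16 h, 37 °C without CO2; CellTiter-Fluor fluorescence read.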
# [4] = qHTS assay to identify small molecule antagonists of the estrogen receptor beta (ER-beta) signaling pathway - cell viability counter screen (AID 1259382); note: series mostly up to about 92 µM; nearly all actives have a fitted effect of over 55% in size
# How it was run: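 Cytotoxicity was measured in the same wells by CellTiter-Glo luminescence after 30 min at room temperature. Cells were ER-beta-bla HEK293T in charcoal-stripped serum, given compound together with 1 nM E2 and incubated 16 h at 37C.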
# [5] = target: Estrogen receptor (Homo sapiens) (UniProt P03372); test: qHTS assay to identify small molecule agonists of the estrogen receptor alpha (ER-alpha) signaling pathway in the presence of an antagonist (AID 1259383; calls by dose curve; note: top concentration of the series differs between compounds; nearly all actives have a fitted effect of over 15% in size)
# Sequence of Estrogen receptor (Homo sapiens) (P03372 whole entry, looked up): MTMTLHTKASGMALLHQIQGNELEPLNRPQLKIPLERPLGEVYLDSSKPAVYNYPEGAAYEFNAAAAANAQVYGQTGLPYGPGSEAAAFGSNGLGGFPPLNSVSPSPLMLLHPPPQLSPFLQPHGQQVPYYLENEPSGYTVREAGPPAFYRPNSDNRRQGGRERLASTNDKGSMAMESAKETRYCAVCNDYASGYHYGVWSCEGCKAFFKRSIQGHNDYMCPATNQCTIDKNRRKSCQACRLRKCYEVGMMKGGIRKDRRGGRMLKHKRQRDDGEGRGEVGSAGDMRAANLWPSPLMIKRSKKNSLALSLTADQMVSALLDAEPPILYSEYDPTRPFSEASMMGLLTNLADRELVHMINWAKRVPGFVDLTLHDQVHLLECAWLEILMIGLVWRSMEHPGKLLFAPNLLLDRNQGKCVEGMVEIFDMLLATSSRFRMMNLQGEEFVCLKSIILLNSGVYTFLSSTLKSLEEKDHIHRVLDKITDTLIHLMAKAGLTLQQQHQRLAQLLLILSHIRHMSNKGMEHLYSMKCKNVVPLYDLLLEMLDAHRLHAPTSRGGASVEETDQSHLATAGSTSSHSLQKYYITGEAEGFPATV
# How it was run: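 Agonist-mode confirmation run in the presence of 10.0nM (final) ICI-182,780 antagonist. The reporter was ERE-driven luciferase in VM7Luc4E2 cells, grown in charcoal-stripped serum. Cells were exposed to 15-concentration compound series for 22hr, then ONE-Glo luminescence was read.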
# [6] = qHTS assay to identify small molecule agonists or antagonists of the thyroid stimulating hormone receptor (TSHR) signaling pathway - wild type cell line counter screen (AID 1259384; calls by dose curve; note: potency is the fitted concentration of half-maximal effect)
# How it was run: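 Wild-type Hek293 cells, 800/well, 18 h at 37C, then compound with Ro20-1724 for 30 min RT. cAMP by HTRF (cAMP-d2/anti-cAMP cryptate), 1 h RT, fluorescence read. 15 concentrations, triplicates.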
# [7] = target: Thyrotropin receptor (Homo sapiens) (UniProt P16473); test: qHTS assay to identify small molecule antagonists of the thyroid stimulating hormone receptor (TSHR) signaling pathway (AID 1259385; calls by dose curve; note: nearly all actives have a fitted effect of over 20% in size; note: potency is the fitted concentration of half-maximal effect)
# Sequence of Thyrotropin receptor (Homo sapiens) (P16473 whole entry, looked up): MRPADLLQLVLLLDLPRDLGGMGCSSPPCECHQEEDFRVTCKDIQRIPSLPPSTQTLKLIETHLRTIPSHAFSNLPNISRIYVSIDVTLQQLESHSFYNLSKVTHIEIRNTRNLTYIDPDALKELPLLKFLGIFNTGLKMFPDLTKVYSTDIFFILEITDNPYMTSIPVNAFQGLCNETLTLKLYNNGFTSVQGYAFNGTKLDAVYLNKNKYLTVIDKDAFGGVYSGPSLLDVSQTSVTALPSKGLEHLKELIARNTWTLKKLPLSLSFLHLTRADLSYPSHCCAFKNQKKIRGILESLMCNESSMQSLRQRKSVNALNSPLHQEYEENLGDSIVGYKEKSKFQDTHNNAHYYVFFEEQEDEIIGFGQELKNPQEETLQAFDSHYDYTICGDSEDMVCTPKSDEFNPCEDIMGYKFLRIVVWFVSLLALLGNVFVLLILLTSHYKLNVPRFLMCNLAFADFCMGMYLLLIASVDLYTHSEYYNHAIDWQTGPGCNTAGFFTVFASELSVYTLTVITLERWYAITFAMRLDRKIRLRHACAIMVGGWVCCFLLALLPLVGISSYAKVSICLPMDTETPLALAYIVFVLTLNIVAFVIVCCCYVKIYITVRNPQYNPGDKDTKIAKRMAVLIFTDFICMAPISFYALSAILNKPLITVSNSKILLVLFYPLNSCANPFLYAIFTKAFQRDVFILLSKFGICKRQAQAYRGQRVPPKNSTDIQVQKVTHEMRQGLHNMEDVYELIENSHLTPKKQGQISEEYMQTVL
# How it was run: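 TSHR-HEK293 cells (800/well) plated 18 h, then compounds with Ro20-1724 and TSH at 1.5 ng/mL final, 30 min at room temperature. cAMP quantified by HTRF (cAMP-d2/anti-cAMP-cryptate, 1 h); 15 concentrations in triplicate.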
# [8] = qHTS assay to identify small molecule agonists of the estrogen receptor alpha (ER-alpha) signaling pathway in the presence of an antagonist - cell viability counter screen (AID 1259386); note: nearly all actives have a fitted effect of over 30% in size; note: potency is the fitted concentration of half-maximal effect; for activity change, negative = cytotoxicity: series mostly up to about 92 µM
# How it was run: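 Compounds tested at 15 concentrations for 22 h at 37C alongside 10.0nM (final) ICI-182,780 antagonist, in VM7Luc4E2 cells grown in phenol red-free, charcoal-stripped medium. Viability read by CellTiter-Fluor fluorescence after 1 h reagent incubation.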
# [9] = target: Androgen receptor (Homo sapiens) (UniProt P10275); test: qHTS assay to identify small molecule agonists of the androgen receptor (AR) signaling pathway in the presence of an antagonist (AID 1259381; calls by dose curve; note: nearly all actives have a fitted effect of over 15% in size; note: potency is the fitted concentration of half-maximal effect)
# Sequence of Androgen receptor (Homo sapiens) (P10275 whole entry, looked up): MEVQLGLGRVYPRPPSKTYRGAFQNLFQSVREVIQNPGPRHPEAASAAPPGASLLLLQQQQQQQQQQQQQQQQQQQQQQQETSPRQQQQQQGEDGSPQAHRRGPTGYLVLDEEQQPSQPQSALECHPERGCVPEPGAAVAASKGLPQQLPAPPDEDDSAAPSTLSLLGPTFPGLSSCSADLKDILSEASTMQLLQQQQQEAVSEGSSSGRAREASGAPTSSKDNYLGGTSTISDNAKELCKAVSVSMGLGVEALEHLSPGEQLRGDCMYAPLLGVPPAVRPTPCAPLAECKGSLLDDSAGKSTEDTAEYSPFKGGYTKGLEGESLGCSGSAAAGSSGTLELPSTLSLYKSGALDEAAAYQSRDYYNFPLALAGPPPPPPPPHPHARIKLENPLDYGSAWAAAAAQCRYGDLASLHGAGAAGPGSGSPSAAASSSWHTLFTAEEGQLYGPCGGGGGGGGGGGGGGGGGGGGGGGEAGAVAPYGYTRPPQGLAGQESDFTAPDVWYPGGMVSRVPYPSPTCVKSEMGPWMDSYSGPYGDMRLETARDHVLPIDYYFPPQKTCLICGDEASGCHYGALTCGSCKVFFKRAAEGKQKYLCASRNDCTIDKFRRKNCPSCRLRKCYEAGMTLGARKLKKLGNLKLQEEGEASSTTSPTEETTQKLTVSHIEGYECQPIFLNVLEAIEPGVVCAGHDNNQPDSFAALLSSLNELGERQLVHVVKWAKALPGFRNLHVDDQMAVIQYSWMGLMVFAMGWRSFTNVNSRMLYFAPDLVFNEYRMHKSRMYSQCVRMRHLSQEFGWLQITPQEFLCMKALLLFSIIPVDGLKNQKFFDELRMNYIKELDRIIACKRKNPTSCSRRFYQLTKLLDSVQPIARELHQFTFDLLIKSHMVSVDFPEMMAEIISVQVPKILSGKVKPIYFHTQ
# How it was run: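 Agonist-mode confirmation run against 3.0 uM final nilutamide: compounds titrated at 15 concentrations onto MDA-kb2 MMTV-luciferase reporter cells. Luminescence measured with ONE-Glo following 16 hr incubation, 37C, 0% CO2.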
# [10] = qHTS assay to identify small molecule agonists of the estrogen receptor beta (ER-beta) signaling pathway - cell viability counter screen (AID 1259380); note: nearly all actives have a fitted effect of over 30% in size; note: potency is the fitted concentration of half-maximal effect
# How it was run: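 Cell viability counter screen: CellTiter-Glo luminescence (30 min, room temperature) measured in the same wells as the beta-lactamase readout, after 16 hr compound exposure at 37C of ER-beta-bla HEK293T cells in 2% charcoal-stripped FBS medium.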
structure (smiles),measurement,setting,value
CN1C[C@H]2c3ccccc3Oc3ccc(Cl)cc3[C@@H]2C1,Potency,[1],inactive
same,Potency,[2],inactive
same,Potency,[3],inactive
same,Potency,[4],inactive
same,Potency,[5],inactive
same,Potency,[6],inactive
same,Potency,[7],inactive
CC1OC(=O)C(C)OC1=O (configuration not stated),Potency,[1],inactive
same,Potency,[2],inactive
same,Potency,[3],inactive
same,Potency,[5],inactive
same,Potency,[7],inactive
same,Potency,[8],inactive
COc1cccc(N(C)C(=S)Oc2ccc3c(c2)CCCC3)n1,Potency,[1],inactive
same,Potency,[2],inactive
same,Potency,[3],inactive
same,Potency,[4],inactive
same,Potency,[5],inactive
same,Potency,[8],inactive
C[C@@H]1C[C@H]2O[C@@]3(O[C@@H]2C(C)(C)O)[C@H](O)[C@@]2(C)[C@@H]4CC[C@H]5C(C)(C)[C@@H](O[C@@H]6OC[C@@H](O)[C@H](O)[C@H]6O)CC[C@@]56C[C@@]46CC[C@]2(C)[C@@H]13,Potency,[1],inactive
same,Potency,[2],inactive
same,Potency,[3],inactive
same,Potency,[9],inactive
same,Potency,[4],inactive
same,Potency,[5],inactive
same,Potency,[6],inactive
same,Potency,[7],inactive
same,Potency,[8],inactive
CCc1c(C(=O)NN2CCCCC2)nn(-c2ccc(Cl)cc2Cl)c1-c1ccc(Br)cc1,Potency,[1],inactive
same,Potency,[2],4.33 µM (active)
same,Potency,[3],inactive
same,Potency,[5],inactive
same,Potency,[6],inactive
same,Potency,[8],inactive
CCCCCCCCCCCCCCCCCCOS(=O)(=O)O,Potency,[1],inactive
same,Potency,[2],48.6 µM (active)
same,Potency,[3],inactive
same,Potency,[10],48.6 µM (active)
same,Potency,[5],inactive
same,Potency,[7],68.6 µM (active)
same,Potency,[8],inactive
C#CCN(C)CCCOc1ccc(Cl)cc1Cl,Potency,[1],inactive
same,Potency,[2],inactive
same,Potency,[3],inactive
same,Potency,[4],inactive
same,Potency,[5],inactive
same,Potency,[8],inactive
CCC(=O)O[C@]1(C(=O)CCl)[C@@H](C)C[C@H]2[C@@H]3CCC4=CC(=O)C=C[C@]4(C)[C@@]3(F)[C@@H](O)C[C@@]21C,Potency,[1],inactive
same,Potency,[2],29.8 µM (active)
same,Potency,[3],inactive
same,Potency,[9],0.0007 µM (active)
same,Potency,[4],inactive
same,Potency,[5],inactive
same,Potency,[6],inactive
same,Potency,[8],inactive
CCCCCCCCO[C@@H]1O[C@H](CO)[C@@H](O)[C@H](O)[C@H]1O,Potency,[1],inactive
same,Potency,[2],inactive
same,Potency,[3],inactive
same,Potency,[10],inactive
same,Potency,[5],inactive
same,Potency,[6],inactive
same,Potency,[7],inactive
same,Potency,[8],inactive
S=C([S-])NCCNC(=S)[S-].[Mn+2],Potency,[1],inactive
same,Potency,[2],inactive
same,Potency,[3],inactive
same,Potency,[4],inactive
same,Potency,[7],inactive
same,Potency,[8],inactive
O=C(Cl)c1cc(C(=O)Cl)cc(C(=O)Cl)c1,Potency,[1],inactive
same,Potency,[2],inactive
same,Potency,[3],inactive
same,Potency,[10],inactive
same,Potency,[5],inactive
same,Potency,[8],inactive
O=C1C(O)=C(O)C(=O)C(O)=C1O,Potency,[1],inactive
same,Potency,[2],inactive
same,Potency,[3],inactive
same,Potency,[10],inactive
same,Potency,[5],inactive
same,Potency,[6],inactive
same,Potency,[7],inactive
same,Potency,[8],inactive
CCCCC(=O)OCC(=O)[C@H]1[C@H](C)C[C@H]2[C@@H]3C[C@H](F)C4=CC(=O)C=C[C@]4(C)[C@@]3(F)[C@@H](O)C[C@@]21C,Potency,[1],inactive
same,Potency,[2],inactive
same,Potency,[3],inactive
same,Potency,[9],0.0067 µM (active)
same,Potency,[4],inactive
same,Potency,[5],inactive
same,Potency,[8],inactive
OCc1cc(C(O)CNCCCCCCOCCCCc2ccccc2)ccc1O (configuration not stated),Potency,[1],inactive
same,Potency,[2],16.8 µM (active)
same,Potency,[3],26.6 µM (active)
same,Potency,[10],21.1 µM (active)
same,Potency,[5],inactive
same,Potency,[6],0.0009 µM (active)
same,Potency,[7],inactive
same,Potency,[8],11.9 µM (active)
COC(=O)C1=C(C)NC(COC(N)=O)=C(C(=O)OC(C)C)C1c1cccc(Cl)c1Cl (configuration not stated),Potency,[1],inactive
same,Potency,[2],inactive
same,Potency,[3],inactive
same,Potency,[9],inactive
same,Potency,[4],inactive
same,Potency,[5],inactive
same,Potency,[6],inactive
same,Potency,[7],inactive
same,Potency,[8],inactive
NCC(=O)O,activation,[1],-2.53% [at 19 µM]
same,"activity, negative = inhibition",[2],10% [at 19 µM]
same,"activity change, negative = cytotoxicity",[3],0.351% [at 19 µM]
same,"activity change, negative = cytotoxicity",[10],4.31% [at 19 µM]
same,Potency,[5],inactive
same,cAMP activity change,[6],"-6.62% [at 18.9 µM, active compounds read high]"
same,"activity change, negative = inhibition",[7],2.94% [at 19 µM]
CCCCC(CC)COC(=O)COc1ccc(Cl)cc1Cl (configuration not stated),Potency,[1],inactive
same,Potency,[2],inactive
same,Potency,[3],inactive
same,Potency,[4],inactive
same,Potency,[5],inactive
same,Potency,[6],inactive
same,Potency,[8],inactive
CC(C)(O)c1ccc(CNC(=O)c2cccnc2Oc2ccc(F)cc2)cc1,Potency,[1],inactive
same,Potency,[2],inactive
same,Potency,[3],inactive
same,Potency,[10],inactive
same,Potency,[6],inactive
same,Potency,[7],inactive
same,Potency,[8],inactive
C=CCOc1ccccc1OCC(O)CNC(C)C (configuration not stated),Potency,[1],inactive
same,Potency,[2],inactive
same,Potency,[3],inactive
same,Potency,[10],inactive
same,Potency,[5],inactive
same,Potency,[8],inactive
CC(C)Nc1ccc(NC(C)C)c2c1C(=O)c1ccccc1C2=O,Potency,[1],inactive
same,Potency,[2],inactive
same,Potency,[3],11.3 µM (active)
same,Potency,[4],inactive
same,Potency,[5],inactive
same,Potency,[6],inactive
same,Potency,[8],11.3 µM (active)
O=C1OC(=O)C2C3C=CC(C3)C12 (configuration not stated),Potency,[1],inactive
same,Potency,[2],inactive
same,Potency,[3],inactive
same,Potency,[10],inactive
same,Potency,[7],inactive
same,Potency,[8],inactive
O=C(CS)Nc1ccccc1,Potency,[1],inactive
same,Potency,[2],inactive
same,Potency,[3],inactive
same,Potency,[10],inactive
same,Potency,[5],inactive
same,Potency,[7],inactive
same,Potency,[8],inactive
CC(C)(COC(=O)c1ccccc1)COC(=O)c1ccccc1,Potency,[1],inactive
same,Potency,[2],inactive
same,Potency,[3],inactive
same,Potency,[10],inactive
same,Potency,[4],inactive
same,Potency,[8],inactive
C/C=C/C=C/CO,Potency,[1],inactive
same,Potency,[2],inactive
same,Potency,[3],inactive
same,Potency,[10],inactive
same,Potency,[6],inactive
same,Potency,[7],inactive
same,Potency,[8],inactive
CN(C)CCN(Cc1ccccc1)c1ccccn1,Potency,[1],inactive
same,Potency,[2],inactive
same,Potency,[3],inactive
same,Potency,[4],inactive
same,Potency,[5],inactive
same,Potency,[6],inactive
same,Potency,[8],inactive
CCCCC1=NC2(CCCC2)C(=O)N1Cc1ccc(-c2ccccc2-c2nn[nH]n2)cc1,Potency,[1],inactive
same,Potency,[2],inactive
same,Potency,[3],inactive
same,Potency,[10],inactive
same,Potency,[5],inactive
CCCCNc1ccc(C(=O)OCCOCCOCCOCCOCCOCCOCCOCCOCCOC)cc1,Potency,[1],inactive
same,Potency,[2],inactive
same,Potency,[3],inactive
same,Potency,[4],inactive
same,Potency,[5],inactive
same,Potency,[6],inactive
CCCCCCCCCCCCCCOS(=O)(=O)O,Potency,[1],inactive
same,Potency,[3],inactive
same,Potency,[10],30.6 µM (active)
same,Potency,[5],inactive
same,Potency,[6],inactive
C=C(C)C(=O)OCCOCC,Potency,[1],inactive
same,Potency,[3],inactive
same,Potency,[4],inactive
same,Potency,[5],inactive
same,Potency,[6],inactive
C[N+]1(CC2COC(c3ccccc3)(C3CCCCC3)O2)CCCCC1 (configuration not stated),Potency,[1],inactive
same,Potency,[2],inactive
same,Potency,[10],inactive
same,Potency,[4],inactive
same,Potency,[5],inactive
same,Potency,[6],inactive
same,Potency,[7],inactive
